Screening results deposited in PubChem by National Center for Advancing Translational Sciences (NCATS).
Sampled rows, rich in hits. Any-hit rate of the full collection: about 3.6%.
D1 antag: human D1 dopamine receptor antagonism; activity change, negative = inhibition, % at 10 µM; HEK293 TREx D1 cells, calcium flux, dopamine EC80; hits give low values; P21728; 360,000 compounds, 3.2% hits; in the data active = activity change below about -30%; also: % is scaled to controls: 0 for no effect and ±100 for the full control effect
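Compound effects on dopamine-evoked calcium signalling were measured in tetracycline-induced HEK293 Trex D1 cells. Dopamine at EC80 followed a 180 s compound pre-read, and fluorescence was tracked kinetically for 180 s more.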
D1 PAM: potentiators of human D1 dopamine receptor; HEK293 TREx D1 cells, calcium flux, dopamine EC20 potentiation; potentiation, % at 10 µM; 360,000 compounds, 0.036% hits; AID 504651; in the data active = potentiation above about 30%; also: 0% is about no effect
TRHR agonist: TRH receptor (human) agonism. activation, % at 2 µM. TRHR cells, calcium flux fluo-8, FDSS agonist mode. P34981. AID 493084. 360,000 compounds, 0.18% hits; also: 0% is about no effect
Target sequence (P34981 whole entry, looked up): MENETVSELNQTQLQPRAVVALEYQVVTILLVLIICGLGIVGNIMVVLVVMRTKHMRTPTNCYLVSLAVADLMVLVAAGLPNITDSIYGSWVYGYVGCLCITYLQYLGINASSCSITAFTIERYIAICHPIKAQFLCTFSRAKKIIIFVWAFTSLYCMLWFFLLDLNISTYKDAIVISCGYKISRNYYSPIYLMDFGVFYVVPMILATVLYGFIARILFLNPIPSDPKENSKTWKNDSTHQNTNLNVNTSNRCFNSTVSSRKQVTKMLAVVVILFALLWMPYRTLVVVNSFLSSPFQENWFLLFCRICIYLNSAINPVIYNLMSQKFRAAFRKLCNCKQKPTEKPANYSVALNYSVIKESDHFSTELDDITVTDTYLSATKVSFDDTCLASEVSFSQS
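Fluo-8-loaded TRHR cells; 10 s baseline, compound added, kinetic Ca2+ fluorescence read 1/s, agonist mode.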
D1 agonist: agonists of human D1 dopamine receptor | HEK293 T-REx D1 cells, calcium flux, agonist mode | activation, % at 2 µM | 360,000 compounds, 1% hits | P21728; also: 0% is about no effect
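Inducible HEK293 T-REx D1 cells, force-coupled to calcium signalling, were plated at 4000 cells/well with tetracycline and held overnight at 30 C. After no-wash calcium dye loading, compound-evoked calcium rise over 180 s flagged agonists.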
TRHR PAM: allosterically enhances the human TRH receptor | TRHR cells, fluo-8 calcium fluorescence, EC20 TRH enhancement | enhancement, % at 2 µM | 360,000 compounds, 0.66% hits; in the data active = enhancement above about 30%; also: 0% is about no effect
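TRHR-expressing cells loaded with fluo-8 calcium dye were read kinetically (ex 480/em 530) during compound addition, then stimulated with an EC20 of TRH (10 nM final). Enhancement of the Gq-mediated intracellular calcium response was scored.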
LDHA inh: LDHA (human) enzyme inhibition; AID 1347041; P00338; activity change, % (values are at about 110 or 230 µM); 480,000 compounds, 0.15% hits; purified LDHA, NADH/diaphorase-resazurin fluorescence; hits give low values; in the data active = activity change below about -30%;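 also: plate controls were DMSO wells for no effect and wells without enzyme for full effect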
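Remaining NADH was detected by diaphorase (0.133 mg/mL) converting 37 µM resazurin to fluorescent resorufin, read at 0 and 20 minutes. The preceding 5-minute room-temperature reaction used 2 nM LDHA, 0.2 mM sodium pyruvate and 0.06 mM NADH at pH 7.4.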
Starred values were filed as active, the others as inactive; / = no result shown; ! = not active in a repeat. Rule as the data show it, unless noted: active = activation above about 30%; inactive = the rest.

SMILES	D1 antag	D1 PAM	TRHR agonist	D1 agonist	TRHR PAM	LDHA inh
O=C(O)CN1CCC(C(=O)O)CC1	/	/	/	/	/	7.7
O=C(NC(=S)Nc1cccnc1)c1cc2ccccc2o1	-44.9*	-1.9	-0.2	2.4	0.0	-6.5
CCCc1cc(C(=O)Nc2ccc(C(=O)c3ccccc3)cc2)n(C)n1	-32.4*	-11.8	2.7	13.7	-9.0	0.0
C=CCn1c(CCCOc2ccc(Cl)cc2Cl)n[nH]c1=S	-45.8*	-3.8	-0.3	4.0	-4.3	-3.9
CCOC(=O)Cc1nnc(SC(C)C(=O)Nc2ccc(C)c(F)c2)n1C (stereo unspecified)	/	/	/	/	/	-6.3
COCCNC(=S)N(CCc1c(C)[nH]c2ccc(F)cc12)Cc1cccs1	-37.7*	-2.2	0.6	14.9	-7.4	-3.7
O=C(CCc1[nH]c2ccccc2c1Sc1ccccc1)NCCO	5.6	-6.6	-1.0	47.6*	0.4	-2.0
Cc1cc(=O)oc2cc(OCC(=O)c3ccc(OC(F)F)cc3)ccc12	/	/	/	/	/	-20.2
COCc1cc(C)nc(OCC(=O)N/N=C/c2ccccc2)c1C#N	-5.0	-1.1	-1.8	9.1	2.4	-0.7
Nc1nc(-c2ccccc2)c(-c2ccccc2)n1N	7.8	-3.2	3.7	9.7	-1.8	-1.7
CCC(C)c1ccc(NC(=O)NCc2cccnc2)cc1 (stereo unspecified)	-9.1	-7.1	-0.7	3.6	3.6	-4.2
CN(Cc1ccc(F)cc1)S(=O)(=O)c1nnc(NC(=O)c2ccccc2)s1	-21.3	-0.7	0.7	18.2	-2.5	-7.9
C=CCNc1nc(C(=O)OCC(=O)c2cc(C)n(C)c2C)cs1	/	/	/	/	/	-1.4
Clc1cc(SCc2ccccc2)ccn1	/	/	/	/	/	-23.1
S=C(NCCc1ccccc1)Nc1ccc(Cl)cc1Cl	-32.6*	-5.2	-0.6	13.0	-7.4	-2.2
CCC1Sc2ccc(S(=O)(=O)Nc3ccc(OC)cc3)cc2NC1=O (stereo unspecified)	-36.3*	-4.8	4.9	30.4*	0.7	-3.6
Cn1nc(C(=O)N2CCCC2c2ccc3c(c2)OCCCO3)c2ccccc2c1=O (stereo unspecified)	/	/	/	/	/	-6.7
CC(=O)c1cccc(NC(=O)COC(=O)COc2ccccc2C)c1	-24.2	-1.6	0.3	5.9	-8.6	-0.5
CC1CCN(CCOCCOc2ccccc2-c2ccccc2)CC1	-12.0	-3.8	0.7	11.9	0.7	-10.9
CCn1cnc2c1c(=O)n(CC(=O)NC(C)c1ccccc1F)c(=O)n2Cc1ccccc1 (stereo unspecified)	/	/	/	/	/	3.4
CC1(C)Cc2cccc(OCC(=O)OCC(=O)Nc3ccc(C(N)=O)cc3)c2O1	-38.7*	-7.2	-0.6	-1.6	-0.4	-8.6
Cc1ccc(C(=O)OCC(=O)Nc2cc(S(=O)(=O)N3CCOCC3)ccc2C)cc1	3.3	-5.0	0.9	2.5	3.9	-4.5
COc1ccc(OCC(=O)Nc2c(C(=O)N3CCN(C)CC3)oc3ccccc23)cc1	-33.0*	-17.5	0.2	3.7	1.8	-0.5
COc1ccc(OC)c(Nc2ncnc3c2cnn3-c2cccc(C)c2)c1	-39.6*	-9.2	-0.2	-2.4	1.2	1.2
CCC(=O)Nc1c(-c2cc(=O)oc3c(C)cc(C)cc23)oc2ccccc12	/	/	/	/	/	1.6
SMILES	D1 antag	D1 PAM	TRHR agonist	D1 agonist	TRHR PAM	LDHA inh
CCOc1cc(CNc2ccc(O)cc2)ccc1OCc1ccc(Cl)cc1	-30.1*	-6.7	-0.3	2.1	7.7	29.0
CN1CCN(c2ccc(NC(=O)c3ccc(C(F)(F)F)cc3)cn2)CC1	-41.3*	-8.3	1.0	3.7	-1.4	-8.1
O=[N+]([O-])c1ccc(C2=NN(c3ccccc3)C(c3ccco3)C2)cc1 (stereo unspecified)	-66.9*	-9.6	59.1*	295.7*	1.7	2.5
CC(c1nc(-c2cccs2)no1)N(C)Cc1cccc(Cl)c1 (stereo unspecified)	/	/	/	/	/	14.6
CC(C)C(=O)Nc1ccc(Sc2ccc(F)cc2)cc1	-50.4*	-9.7	0.5	11.2	-2.7	-0.4
COc1cc2c(c(O)c1OC)-c1c(cc(OC)c(OC)c1OC)C[C@@H](C)[C@@H](C)C2	-40.1*	-2.3	0.7	3.0	-3.4	-2.4
O=C1C=C(c2ccccc2)C(=O)N1Nc1ccccc1	-9.8	-7.9	3.8	4.1	32.7*	-1.8
Cc1cccc(NC(=O)CSC2=NN3CCCC(=O)N=C3S2)c1C	-32.8*	-7.5	1.1	1.3	-3.0	-3.8
CCCCCCCCCC[N+](C)(C)CC/C=C1/c2ccccc2Sc2ccc(Cl)cc21	5.8	-4.5	1.4	53.1*	7.7	4.8
Cc1ccccc1NC(=O)N1CCN(c2ccc(=O)n(-c3ccc(F)cc3)n2)CC1	/	/	/	/	/	-8.1
O=C(CCc1ccccc1)N1CCN(S(=O)(=O)c2cccs2)CC1	-39.7*	-3.1	0.1	3.3	-0.1	-4.8
CC(C)Cc1ccc(C(C)NC(=O)c2ccc(=O)[nH]c2)cc1 (stereo unspecified)	-16.3	0.9	4.8	49.4*	0.7	-1.0
O=C(CCCn1c(=O)c2cccn2c2ccccc21)Nc1cccc(Cl)c1	-32.1*	0.3	-0.9	-0.3	1.3	-0.1
CNC(=O)c1ccc(-c2nc(CN3CCN(C(=O)Nc4ccc(C)c(Cl)c4)CC3)c(C)o2)cc1	/	/	/	/	/	-1.3
S=C(NCCc1ccccc1)Nc1ccc(Br)cc1	-51.5*	-9.8	-0.7	15.4	1.4	-8.2
CCCOc1ccc(NC(=O)Cc2cccc3ccccc23)c2cccnc12	/	/	/	/	/	42.5
Cc1ccc(/C=C(/SCC(=O)O)c2nc3ccccc3s2)cc1C	/	/	/	/	/	3.1
COc1ccc2c(C)c(CC(=O)Nc3cccc(C(C)=O)c3)c(=O)oc2c1OC	/	/	/	/	/	-2.6
COC(=O)c1c(NC(=O)CN2C(=O)C(=O)N(C(C)C)C2=O)sc(C)c1C	-37.1*	-3.4	-0.1	-0.3	-1.9	-20.0
Cc1cccc(CS(=O)(=O)c2ncc(Cl)c(C(=O)Nc3c(C)cccc3C)n2)c1	-31.6*	-5.5	0.7	2.3	-16.7	1.6
CC(=O)c1ccc(NC(=O)C(C)OC(=O)C2CCN(c3ccc(C(F)(F)F)cn3)CC2)cc1 (stereo unspecified)	-30.1*	-1.4	1.1	2.4	-7.1	-5.6
CC(=O)c1ccc(NC(=O)NC(=O)c2ccc(Cl)cc2)cc1	/	/	/	/	/	2.1
CC1=C(C(=O)NCc2cccc(F)c2)C2(CCCCCC2)OC1=O	1.2	2.5	-0.7	1.8	3.9	-4.8
O=C(O)CNS(=O)(=O)c1ccc(I)cc1	/	/	/	/	/	7.6
Cc1ccc(-c2cn3c(=O)cc(C)[nH]c3n2)cc1	-40.0*	-0.7	0.3	0.9	-0.4	-15.1
